Molecules are shown by their SMILES. Calls of active or inactive are those of the source. How the source made its calls: active means hit-call score of the fitted dose curve at least 0.9, where 1 is the maximum; inactive means score below 0.9.

Read-out in the experiment: Intercellular Adhesion Molecule 1 (ICAM1), ICAM1 (gene 3383)
Put plainly: BSK_BE3C_ICAM1: BioMAP Diversity Plus: BE3C Assay for Intercellular Adhesion Molecule 1 (ICAM1) Biomarker Activity (AID 2284278). Conditions: primary human bronchial epithelial cells. The protocol: BSK_BE3C is a cell-based, multiplexed-readout assay that uses bronchial epithelial cell, a human lung primary cell, with measurements taken at 24 hours after chemical dosing in a 96-well plate.BSK_BE3C_ICAM1 is an assay component measured in the BSK_BE3C assay. It measures ICAM-1 antibody related to regulation of gene expression using ELISA technology.Data from the assay component BSK_BE3C_ICAM1 was analyzed at the endpoint, BSK_BE3C_ICAM1, in the positive analysis fitting direction relative to DMSO as the negative control and baseline of activity. Using a type of binding reporter, gain or loss-of-signal activity can be used to understand protein changes. To generalize the intended target to other relatable targets, this assay endpoint is annotated to the 'cell adhesion molecules' intended target family, where the subfamily is 'Immunoglobulin CAM'.
The levels of cell surface (or secreted, indicated by the prefix "s") biomarker endpoints were measured by ELISA. Overt cytotoxicity to cells in confluent adherent cultures (all systems other than the BT system) was assessed by measuring total protein levels using sulforhodamine B (SRB) staining in parallel cultures at the time of biomarker measurements, indicated as SRB endpoints. For proliferation assays for adherent cell types, individual cell types are cultured at sub-confluence and relative cell numbers quantified by SRB staining at time points optimized for each system (48 h: 3C and CASM3C systems; 72 h: BT and HDF3CGF systems; 96 h: SAg system). SRB was performed by staining cells with 0.1% SRB after fixation with 10% TCA and reading wells at 560 nm.Viability and proliferation of PBMC (T cells) was quantified by Alamar Blue reduction for the SAg and BT systems. For PBMC viability (referred to as PBMC Cytotoxicity within the assay endpoint names), cells were plated (75,000/well in a 96-well plate) and then chemical samples added for 1 h before addition of activators, SEB and TSST-1 (20 ng/mL final concentration each). Cells were incubated for 90 h. Then, Alamar Blue (20 uL/well) (Invitrogen, Cat DAL1100) was added for 6 h, and the plates were read with a fluorescence microplate reader at 546/580 nm (excitation/emission). For PBMC proliferation, cells were plated and activated as above but incubated for only 16 h prior to addition of Alamar Blue. Plates were read after 6 h.
Regarding `FC(F)(F)C(F)(F)C(F)(F)C(F)(F)C(F)(F)C(F)(F)I`, the outcome was inactive.
To `NCC(F)(F)C(F)(F)C(F)(F)C(F)(F)F` belongs “inactive”.
In the case of `FC(F)=C(F)C(F)(F)C(F)(F)C(F)(F)C(F)(F)C(F)(F)C(F)(F)F`, the outcome was inactive.
In the case of `FC(F)C(F)(F)COCC1CO1` (stereo not given), the result was inactive.
To `C[Si](C)(C)C(F)(F)C(F)(F)C(F)(F)F` belongs “inactive”.
To `FC(F)(F)COC(OCC(F)(F)F)OCC(F)(F)F` belongs “inactive”; to `OC(O)(C(F)C(O)(O)C(F)(F)F)C(F)(F)F`, “inactive”; to `O=C(Cl)C(F)(F)C(F)(F)C(F)(F)C(=O)Cl`, “inactive”.
To `OCCC(F)(F)C(F)(F)C(F)(F)C(F)(F)F` belongs “inactive”.
Take `O=S(=O)(O)CCC(F)(F)C(F)(F)C(F)(F)C(F)(F)C(F)(F)C(F)(F)F`: the outcome was inactive.

The values are drawn from PubChem BioAssay (EPA / NIEHS).
